Laboratory results taken from PubChem BioAssay (Tox21).
Records with an inconclusive call do not appear. The source made the active and inactive calls. Unless noted, calls follow the shape of the dose curve; as a rule, active = well fitted curve in the direction sought with a large enough effect in the repeat runs; inconclusive = weak or mixed curves; inactive = no such curve, though single readings can be large; an effect the other way counts as inactive or inconclusive.

What was measured:
[1] = qHTS assay to identify small molecule antagonists of the estrogen receptor alpha (ER-alpha) signaling pathway using the BG1 cell line in the presence of 0.1 nM 17-beta-estradiol - cell viability counter screen (AID 1259241); also: nearly all actives have a fitted effect of over 40% in size
Method in brief: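 Cells were plated and left 24 hr, compounds in DMSO were pinned in, 17beta-estradiol was added to 0.1 nM final, and after 22 hr CellTiter-Fluor reagent was added for 30 min before fluorescence was read.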

[2] = qHTS assay to identify small molecule HDAC inhibitors (AID 1259364); also: top concentration of the series differs between compounds; nearly all actives have a fitted effect of over 45% in size
Method in brief: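 Wild-type HCT-116 cells, plated overnight at 37 C, exposed to compounds 2 hr at 37 C; luminogenic HDAC-Glo substrate then added 30 min at room temperature. Luminescence reports relative endogenous class I/II HDAC activity.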

[3] = qHTS assay to identify small molecule HDAC inhibitors - cell viability counter screen (AID 1259365); also: series mostly up to about 92 µM; nearly all actives have a fitted effect of over 50% in size
Method in brief: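 Counter screen in wild-type HCT-116 cells: compounds dissolved in DMSO are pin-transferred onto overnight-plated cells and left 2hr at 37C. ATP-based CellTiter-Glo luminescence then measures viable cells.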

[4] = qHTS assay to identify small molecule agonists of the sonic hedgehog signaling (Shh) pathway - cell viability counter screen (AID 1259366); also: nearly all actives have a fitted effect of over 50% in size
Method in brief: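 Cells are plated at 2,000 per well and left 4hr at 37C, 5% CO2 before compound addition. After 23hr of treatment, CellTiter-Fluor reagent is added for 1hr at 37C and fluorescence is measured.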

[5] = qHTS assay to identify small molecule antagonists of the sonic hedgehog signaling (Shh) pathway - cell viability counter screen (AID 1259367); also: nearly all actives have a fitted effect of over 55% in size
Method in brief: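 NIH/3T3-derived Gli1-Luc reporter cells (2,000 per well) rested 4 hr at 37 C, then received DMSO compounds plus conditioned medium. After 23 hr of treatment, CellTiter-Fluor was added for 1 hr at 37C and fluorescence read.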

[6] = qHTS assay to identify small molecule agonists of the sonic hedgehog signaling (Shh) pathway (AID 1259368; calls by dose curve;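 also: NIH/3T3-derived 3T3Gli1-Luc cells carrying a stable Gli1-driven firefly luciferase reporter; series mostly up to about 92 µM; nearly all actives have a fitted effect of over 15% in size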)
Method in brief: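 NIH/3T3-derived 3T3Gli1-Luc cells with stably integrated Gli1-driven firefly luciferase, 2,000 cells/well, compounds added after 4 hr. Incubated 24 hr at 37C, 5% CO2; luminescence read after 30 min with luciferase reagent at room temperature.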

[7] = qHTS assay to identify small molecule antagonists of the sonic hedgehog signaling (Shh) pathway (AID 1259369; calls by dose curve; also: nearly all actives have a fitted effect of over 45% in size)
Method in brief: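 NIH/3T3-derived Gli1-Luc reporter cells plated 4 h, dosed with compound, then stimulated with conditioned medium for 24 h at 37 C. Firefly luciferase luminescence read after 30 min with detection reagent at room temperature.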

[8] = target: Estrogen receptor beta (Homo sapiens) (UniProt Q92731); test: qHTS assay to identify small molecule agonists of the estrogen receptor beta (ER-beta) signaling pathway (AID 1259377; active = well fitted activation curve with a large enough effect in the signal ratio in the repeat runs, not every such curve was filed as active; the % refers to the signal ratio)
Method in brief: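 Agonist mode cell assay in GripTite HEK293T cells expressing an ER-beta fusion that drives beta-lactamase from an Upstream Activator Sequence; 16 hr compound exposure at 37C, then 2 h LiveBLAzer B/G FRET substrate at room temperature, fluorescence read-out.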

[9] = target: Estrogen receptor beta (Homo sapiens) (UniProt Q92731); test: qHTS assay to identify small molecule antagonists of the estrogen receptor beta (ER-beta) signaling pathway (AID 1259378; active = well fitted inhibition curve with a large enough effect in the signal ratio in the repeat runs, not every such curve was filed as active; the % refers to the signal ratio)
Method in brief: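 ER-beta-UAS-bla HEK293T (GripTite) cells in 2% charcoal-stripped FBS medium were preincubated 6 hr at 37C, dosed with compound, then stimulated with 1 nM E2 (final) for 16 hr; beta-lactamase reporter read by B/G FRET fluorescence after 2 hr substrate loading.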

[10] = qHTS assay to identify small molecule agonists of the androgen receptor (AR) signaling pathway in the presence of an antagonist - cell viability counter screen (AID 1259379);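 also: MDA-kb2 human breast cancer cells carrying an MMTV luciferase reporter; series mostly up to about 92 µM; nearly all actives have a fitted effect of over 25% in size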
Method in brief: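 MDA-kb2 cells (MMTV-luciferase, AR/GR), 3,000/well, 5 h attachment, then 3.0 µM nilutamide (final) and compounds at 15 concentrations. Viability by CellTiter-Fluor fluorescence after 16 h at 37 °C, 0% CO2, in the reporter wells.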

[11] = qHTS assay to identify small molecule agonists of the estrogen receptor beta (ER-beta) signaling pathway - cell viability counter screen (AID 1259380); also: nearly all actives have a fitted effect of over 30% in size
Method in brief: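 ER-beta-UAS-bla HEK293T cells in medium with 2% charcoal-stripped FBS, pre-incubated 6 hr, then treated 16 hr at 37C. Cytotoxicity read in the same wells by CellTiter-Glo luminescence after 30 min at room temperature.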

[12] = qHTS assay to identify small molecule antagonists of the estrogen receptor beta (ER-beta) signaling pathway - cell viability counter screen (AID 1259382); also: series mostly up to about 92 µM; nearly all actives have a fitted effect of over 55% in size
Method in brief: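 ER-beta-UAS-bla HEK293T cells in 2% charcoal-stripped FBS medium, treated with compound plus 1 nM 17-beta-estradiol for 16 h at 37C. Viability read by CellTiter-Glo luminescence after 30 min at room temperature in the same wells.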

[13] = qHTS assay to identify small molecule agonists or antagonists of the thyroid stimulating hormone receptor (TSHR) signaling pathway - wild type cell line counter screen (AID 1259384; calls by dose curve)
Method in brief: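 Wild-type HEK293 cells were plated 18 h at 37 C/5% CO2, pin-dosed with compound plus Ro20-1724 medium, held 30 min at room temperature, then given cAMP-d2 and anti-cAMP-cryptate; fluorescence was read after 1 h. Fifteen concentrations, triplicate.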

[14] = target: Thyrotropin receptor (Homo sapiens) (UniProt P16473); test: qHTS assay to identify small molecule antagonists of the thyroid stimulating hormone receptor (TSHR) signaling pathway (AID 1259385; calls by dose curve; also: nearly all actives have a fitted effect of over 20% in size)
Method in brief: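 TSHR-HEK293 cells were plated and held 18 h at 37C/5% CO2, then given compound plus Ro20-1724 and stimulated with TSH at 1.5 ng/mL final. After 30 min at room temperature, cAMP was detected with cAMP-d2/anti-cAMP-cryptate (1 h) by fluorescence.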

[15] = qHTS assay to identify small molecule agonists of the estrogen receptor alpha (ER-alpha) signaling pathway in the presence of an antagonist - cell viability counter screen (AID 1259386);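 also: series mostly up to about 92 µM; cells exposed to compounds for 22 h at 37 °C before the viability read; nearly all actives have a fitted effect of over 30% in size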
Method in brief: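 Cell viability in VM7Luc4E2 cells (endogenous full-length ER-alpha) measured by CellTiter-Fluor fluorescence in the same wells as the luciferase screen. Cells pre-cultured 5 days in charcoal-stripped serum, then treated 22 h with compounds at 15 concentrations plus 10.0nM ICI-182,780.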

[16] = qHTS assay to identify small molecule antagonists of the androgen receptor (AR) signaling pathway using the MDA cell line in the presence of 0.5 nM R1881 - cell viability counter screen (AID 1259242); also: nearly all actives have a fitted effect of over 45% in size
Method in brief: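 MDA-kb2 cells (MMTV-luciferase, AR/GR responsive) were treated with compounds plus 0.5 nM R1881 (final) for 16 hr at 37C, 0% CO2. Viability was then read in the same wells as live-cell protease fluorescence (CellTiter-Fluor, 30 min).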

[17] = target: Androgen receptor (Homo sapiens) (UniProt P10275); test: qHTS assay to identify small molecule antagonists of the androgen receptor (AR) signaling pathway using the MDA cell line in the presence of 0.5 nM R1881 (AID 1259243); also: nearly all actives have a fitted effect of over 50% in size
Method in brief: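 MDA-kb2 cells (MMTV-luciferase, responsive to AR and GR) at 3,000/well, rested 5 h at 37C, 0% CO2, then given compounds plus 0.5 nM R1881 (final) for 16 hr. Luciferase read with ONE-Glo after 30 min at room temperature.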

[18] = target: Estrogen receptor (Homo sapiens) (UniProt P03372); test: qHTS assay to identify small molecule antagonists of the estrogen receptor alpha (ER-alpha) signaling pathway using the BG1 cell line in the presence of 0.1 nM 17-beta-estradiol (AID 1259244); also: nearly all actives have a fitted effect of over 50% in size
Method in brief: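 VM7Luc4E2 cells (endogenous full-length ER-alpha, 4×ERE-luciferase), kept 5 days in phenol red-free, charcoal-stripped FBS medium; 4,000 cells/well. Compounds added with 0.1 nM (final) 17beta-estradiol, 22 hr at 37C; luminescence read with ONE-Glo after 30 min.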

[19] = qHTS assay to identify small molecule phospholipidosis (PLD) inducers (AID 1259344; active = well fitted curve in the direction sought with a large enough effect; an effect the other way counts as inactive or inconclusive)
Method in brief: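 HepG2 cells on collagen I, attached 4 h at 37 C, were co-treated with compound and LipidTOX Red dye for 24 h at 37 C, then fixed with paraformaldehyde plus Hoechst 33342 and imaged by high-content microscopy for phospholipid accumulation.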

[20] = target: Estrogen receptor (Homo sapiens) (UniProt P03372); test: qHTS assay to identify small molecule agonists of the estrogen receptor alpha (ER-alpha) signaling pathway in the presence of an antagonist (AID 1259383; calls by dose curve; also: top concentration of the series differs between compounds; nearly all actives have a fitted effect of over 15% in size)
Method in brief: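 VM7Luc4E2 cells express endogenous full-length ER-alpha with an ERE-luciferase reporter and were hormone-deprived for 5 days. Compounds at 15 concentrations were added with 10.0nM ICI-182,780 for 22hr at 37C. Luminescence was read with ONE-Glo.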
% is scaled to controls: 0 for no effect and ±100 for the full control effect.

Chain of Thyrotropin receptor (Homo sapiens) (P16473 whole entry, looked up): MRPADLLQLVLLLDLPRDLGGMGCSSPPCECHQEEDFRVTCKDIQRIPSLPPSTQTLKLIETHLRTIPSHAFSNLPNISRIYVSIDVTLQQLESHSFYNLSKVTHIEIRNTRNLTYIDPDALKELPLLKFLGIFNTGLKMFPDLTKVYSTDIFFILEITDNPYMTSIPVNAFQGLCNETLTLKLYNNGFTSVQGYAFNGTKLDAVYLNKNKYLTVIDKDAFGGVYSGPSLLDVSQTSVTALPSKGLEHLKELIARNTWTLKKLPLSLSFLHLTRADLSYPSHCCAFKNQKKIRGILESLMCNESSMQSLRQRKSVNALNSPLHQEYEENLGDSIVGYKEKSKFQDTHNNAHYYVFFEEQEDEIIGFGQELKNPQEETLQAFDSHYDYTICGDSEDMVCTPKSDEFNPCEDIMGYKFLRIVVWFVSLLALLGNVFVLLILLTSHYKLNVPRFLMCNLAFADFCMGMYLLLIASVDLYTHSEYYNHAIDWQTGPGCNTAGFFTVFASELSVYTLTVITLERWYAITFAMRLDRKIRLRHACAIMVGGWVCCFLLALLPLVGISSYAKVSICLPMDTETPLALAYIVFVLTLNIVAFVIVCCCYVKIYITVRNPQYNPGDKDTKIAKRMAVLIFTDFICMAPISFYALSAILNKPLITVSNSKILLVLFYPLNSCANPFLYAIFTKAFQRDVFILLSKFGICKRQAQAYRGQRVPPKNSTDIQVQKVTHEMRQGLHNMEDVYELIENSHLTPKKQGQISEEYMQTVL
Chain of Androgen receptor (Homo sapiens) (P10275 whole entry, looked up): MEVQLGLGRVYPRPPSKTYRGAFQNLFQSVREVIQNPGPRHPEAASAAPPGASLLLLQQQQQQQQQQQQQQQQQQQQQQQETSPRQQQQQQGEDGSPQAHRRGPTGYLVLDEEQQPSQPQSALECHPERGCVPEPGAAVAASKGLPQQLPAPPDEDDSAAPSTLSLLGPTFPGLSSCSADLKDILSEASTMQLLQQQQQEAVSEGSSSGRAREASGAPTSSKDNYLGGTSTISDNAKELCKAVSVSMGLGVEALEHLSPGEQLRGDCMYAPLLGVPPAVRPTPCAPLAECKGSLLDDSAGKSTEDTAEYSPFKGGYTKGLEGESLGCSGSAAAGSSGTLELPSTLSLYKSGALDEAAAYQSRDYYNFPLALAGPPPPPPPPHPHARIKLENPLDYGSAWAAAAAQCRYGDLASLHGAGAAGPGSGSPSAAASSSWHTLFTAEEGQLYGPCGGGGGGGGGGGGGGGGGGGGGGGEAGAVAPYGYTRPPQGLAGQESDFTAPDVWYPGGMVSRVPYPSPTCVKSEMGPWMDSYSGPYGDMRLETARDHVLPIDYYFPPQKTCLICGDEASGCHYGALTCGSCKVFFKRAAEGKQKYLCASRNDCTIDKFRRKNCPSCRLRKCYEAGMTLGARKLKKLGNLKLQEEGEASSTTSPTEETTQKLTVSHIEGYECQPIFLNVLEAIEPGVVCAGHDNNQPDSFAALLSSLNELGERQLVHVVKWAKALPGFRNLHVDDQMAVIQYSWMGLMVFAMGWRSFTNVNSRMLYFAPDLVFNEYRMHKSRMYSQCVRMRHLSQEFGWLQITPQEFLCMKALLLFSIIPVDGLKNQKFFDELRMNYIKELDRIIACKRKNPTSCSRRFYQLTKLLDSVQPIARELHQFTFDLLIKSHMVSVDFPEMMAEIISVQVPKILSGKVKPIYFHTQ
Chain of Estrogen receptor (Homo sapiens) (P03372 whole entry, looked up): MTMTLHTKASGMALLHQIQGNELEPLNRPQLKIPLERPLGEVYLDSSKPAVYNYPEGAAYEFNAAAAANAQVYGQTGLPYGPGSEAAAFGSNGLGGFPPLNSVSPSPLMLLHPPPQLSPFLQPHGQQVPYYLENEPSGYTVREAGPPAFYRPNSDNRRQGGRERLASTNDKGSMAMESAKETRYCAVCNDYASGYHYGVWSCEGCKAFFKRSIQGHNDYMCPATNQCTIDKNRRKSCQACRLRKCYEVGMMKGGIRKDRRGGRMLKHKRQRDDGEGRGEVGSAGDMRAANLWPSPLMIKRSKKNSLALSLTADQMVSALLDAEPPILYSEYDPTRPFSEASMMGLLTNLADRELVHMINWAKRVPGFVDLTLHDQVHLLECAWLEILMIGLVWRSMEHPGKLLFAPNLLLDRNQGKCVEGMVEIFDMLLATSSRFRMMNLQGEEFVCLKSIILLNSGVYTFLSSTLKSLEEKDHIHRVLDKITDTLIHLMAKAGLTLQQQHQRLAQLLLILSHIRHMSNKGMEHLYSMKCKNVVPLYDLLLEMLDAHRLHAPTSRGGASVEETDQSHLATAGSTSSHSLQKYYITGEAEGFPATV
Chain of Estrogen receptor beta (Homo sapiens) (Q92731 whole entry, looked up, the tested form may be a part): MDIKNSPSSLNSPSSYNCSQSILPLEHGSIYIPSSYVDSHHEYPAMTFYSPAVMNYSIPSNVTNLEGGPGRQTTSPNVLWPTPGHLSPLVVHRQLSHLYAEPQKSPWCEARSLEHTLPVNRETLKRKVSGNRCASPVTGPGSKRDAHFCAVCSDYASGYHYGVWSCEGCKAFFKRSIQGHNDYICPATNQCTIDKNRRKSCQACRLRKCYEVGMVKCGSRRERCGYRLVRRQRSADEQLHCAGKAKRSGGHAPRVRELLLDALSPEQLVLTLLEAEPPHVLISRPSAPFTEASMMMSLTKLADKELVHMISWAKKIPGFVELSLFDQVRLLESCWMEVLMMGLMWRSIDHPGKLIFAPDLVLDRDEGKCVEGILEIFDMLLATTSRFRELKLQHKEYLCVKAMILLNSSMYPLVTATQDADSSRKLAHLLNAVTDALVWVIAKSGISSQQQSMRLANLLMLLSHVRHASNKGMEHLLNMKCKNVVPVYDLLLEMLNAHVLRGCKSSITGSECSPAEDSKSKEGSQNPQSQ

N=C(N)c1ccccc1
inactive: outcome [1] | Potency [2] | outcome [3] | Potency [4] | Potency [5] | outcome [6] | Potency [7] | outcome [8] | outcome [9] | Potency [10] | Potency [11] | Potency [12] | outcome [13] | Potency [14] | Potency [15]

CC(C)NCC(O)c1ccc(NS(C)(=O)=O)cc1 (centres undefined)
inactive: outcome [1] | Potency [2] | outcome [3] | Potency [4] | Potency [5] | outcome [6] | Potency [7] | outcome [8] | outcome [9] | Potency [10] | Potency [11] | Potency [12] | outcome [13] | Potency [14] | Potency [15]

CCn1ccnc1CC1COc2ccccc2O1 (centres undefined)
inactive: Potency [16] | Potency [17] | outcome [18] | Potency [19] | Potency [2] | outcome [3] | Potency [4] | Potency [5] | Potency [7] | Potency [10] | Potency [11] | Potency [12] | Potency [20] | outcome [13] | Potency [14] | Potency [15]

CC(C)(O)C#CC(C)(C)O
inactive: outcome [1] | outcome [18] | outcome [3] | Potency [4] | Potency [5] | outcome [6] | Potency [10] | Potency [11] | Potency [12] | Potency [20] | outcome [13] | Potency [14] | Potency [15]

CC(NC(CCc1ccccc1)C(=O)O)C(=O)N1C(=O)N(C)CC1C(=O)O (centres undefined)
inactive: Potency [16] | Potency [17] | Potency [2] | outcome [3] | Potency [4] | Potency [5] | outcome [8] | outcome [9] | Potency [10] | Potency [11] | Potency [12] | outcome [13] | Potency [14] | Potency [15]

COc1ccc2c(c1)CCCC2=O
inactive: outcome [1] | outcome [18] | Potency [2] | outcome [3] | Potency [4] | Potency [5] | Potency [7] | Potency [10] | Potency [11] | Potency [12] | Potency [15]

Nc1ccc(S(=O)(=O)Nc2ccnn2-c2ccccc2)cc1
inactive: activity change, negative = cytotoxicity [1] 0.0467% [at 19 µM] | activity change, negative = inhibition [18] 0.724% [at 19 µM] | activity change, negative = inhibition [2] -2.22% [at 19 µM] | activity change, negative = cytotoxicity [3] 2.68% [at 19 µM] | viability change, negative = cytotoxic [4] 10.6% [at 19 µM] | Potency [5] | activity change [6] -1.14% [at 18.9 µM] | activity, negative = inhibition [9] 0.746% [at 19 µM] | activity change, negative = cytotoxicity [10] -0.249% [at 19 µM] | activity change, negative = cytotoxicity [11] 9.8% [at 19 µM] | activity change, negative = cytotoxicity [12] 5.67% [at 19 µM] | activation [20] -0.0289% [at 19 µM] | cAMP activity change [13] 3.46% [at 18.9 µM] | activity change, negative = inhibition [14] 0.942% [at 19 µM] | activity change, negative = cytotoxicity [15] 1.05% [at 19 µM]

CN1N=C(C(N)=O)CCC1=O
inactive: Potency [16] | Potency [17] | outcome [18] | Potency [2] | outcome [3] | Potency [4] | Potency [5] | outcome [6] | Potency [10] | Potency [11] | Potency [12] | Potency [20] | Potency [14] | Potency [15]

CCCCNC(=O)NCCCC
inactive: Potency [16] | Potency [17] | outcome [18] | Potency [2] | outcome [3] | Potency [4] | Potency [5] | outcome [6] | Potency [7] | Potency [10] | Potency [11] | Potency [12] | Potency [20] | outcome [13] | Potency [14] | Potency [15]
